Screening data from PubChem.
G9a block – blocks human histone lysine methyltransferase G9a; G9a H3K9 monomethylation, AlphaScreen, 2 h; Potency, µM (titrated, usually from 102 µM), for inactives: at the highest dose activity, negative = inhibition, usual class: inhibitors; 350,000 tested, 8.8% active; also: % is scaled to controls: 0 for no effect and ±100 for the full control effect; nearly all actives have a fitted effect of over 75% in size
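Enzyme 20 nM + cpd, 15 min RT; add b-H3K9 pep 500 nM / SAM 20 uM; 2 h RT; anti-H3K9me1 Ab 0.5 ug/mL + SA donor / anti-rabbit acceptor beads 20 ug/mL each, 10 min; AlphaScreen read.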
GLS inhibitor – glutaminase GLS (human) inhibition; GLS enzymatic activity, qHTS titration; Potency, µM (series often up to 45.5 µM), for inactives: top-dose activity change, negative = inhibition, usual class: inhibitors; 410,000 tested, 0.21% active; also: % is scaled to controls: 0 for no effect and ±100 for the full control effect
Target sequence (O94925 whole entry, looked up): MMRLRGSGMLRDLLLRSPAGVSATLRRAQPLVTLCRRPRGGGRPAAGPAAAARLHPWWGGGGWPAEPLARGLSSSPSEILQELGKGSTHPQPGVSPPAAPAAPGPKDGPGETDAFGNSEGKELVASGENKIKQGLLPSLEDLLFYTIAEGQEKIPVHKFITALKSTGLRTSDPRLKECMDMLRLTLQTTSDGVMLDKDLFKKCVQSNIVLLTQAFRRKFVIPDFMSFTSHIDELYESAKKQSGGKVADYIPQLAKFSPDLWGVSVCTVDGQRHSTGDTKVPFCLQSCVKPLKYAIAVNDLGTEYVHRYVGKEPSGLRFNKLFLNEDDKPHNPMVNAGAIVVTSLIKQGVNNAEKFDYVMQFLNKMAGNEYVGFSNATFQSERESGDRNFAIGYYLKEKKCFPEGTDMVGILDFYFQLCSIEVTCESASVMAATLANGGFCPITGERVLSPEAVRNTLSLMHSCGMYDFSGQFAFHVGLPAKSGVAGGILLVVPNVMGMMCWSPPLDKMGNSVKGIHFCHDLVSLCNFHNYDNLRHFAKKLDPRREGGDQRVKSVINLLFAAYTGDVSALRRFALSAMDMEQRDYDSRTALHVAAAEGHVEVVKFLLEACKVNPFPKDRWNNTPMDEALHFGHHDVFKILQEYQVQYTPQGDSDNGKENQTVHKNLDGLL
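hKGA in 45 mM KH2PO4 (pH 8.2), 0.02% Tween-20 with compound, then 1mM L-Glutamine (stock as added) plus glutamate oxidase/HRP/Amplex red coupling mix. Fluorescence read initially and after 30 min at RT; signal change reflects glutamate formation.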
HP1b chromo inh – blocks HP1-beta chromodomain binding to methylated histone tails | P83916 | AlphaScreen HP1-beta / biotin-H3K9me3 peptide binding | Potency, µM (titrated, usually from 114 µM), for the others: at the highest dose activity change, negative = inhibition, most hits filed as inhibitors | 390,000 tested, 0.56% active | AID 540317; also: nearly all actives have a fitted effect of over 70% in size
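AlphaScreen: HP1-beta (50 nM) preformed 30 min with biotin-H3(1-18)K9me3 peptide (50 nM) in PBS pH 7.4, 0.01% Tween-20. Compound added for 30 min at RT, then streptavidin donor/nickel chelate acceptor beads (10 ug/mL) for 30 min.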
JMJD2A Tudor inh – JMJD2A Tudor domain (human) inhibition. O75164. Potency, µM (doses to about 114 µM), for inactives: at the highest dose activity change, negative = inhibition, most hits filed as inhibitors. AlphaScreen JMJD2A-Tudor / H3K4me3 peptide binding. 390,000 tested, 4.4% active; also: % is scaled to controls: 0 for no effect and ±100 for the full control effect; nearly all actives have a fitted effect of over 50% in size
BAZ2B block – BAZ2B (human) inhibition; AlphaScreen BAZ2B-H3K14Ac peptide displacement; Potency, µM (titrated, usually from 114 µM), for the others: top-dose activity change, negative = inhibition, most hits filed as inhibitors; 360,000 tested, 4.4% active; AID 504333; also: % is scaled to controls: 0 for no effect and ±100 for the full control effect; nearly all actives have a fitted effect of over 60% in size
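Complex of BAZ2B and biotin-H3K14Ac (50 nM apiece) forms over 30 min at RT, then faces library compounds up to 110 uM for another 30 min; AlphaScreen beads added, 20 min dark incubation, luminescence read.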
An asterisk follows results filed as active; ? = inconclusive; / = not tested or not shown; ! = a repeat was not active; [ ] = dose if it differs, or a comment. A selection: hits, their analogues and other compounds. The true share with any hit is near 10%. Calls follow the shape of the dose curve; as a rule, active = well fitted curve in the direction sought with a large enough effect; inconclusive = small, poorly fitted or top-dose-only effect, or another doubt; inactive = no such curve, though single readings can be large; an effect the other way counts as inactive or inconclusive. Potency is read from the fitted curve at half-maximal effect.

SMILES | G9a block | GLS inhibitor | HP1b chromo inh | JMJD2A Tudor inh | BAZ2B block
CCOCCCn1c(=N)c(C(N)=S)cc2c(=O)n3cccc(C)c3nc21 | ? | ? | -23% | 79µM* | ?
C/C(=N\NC1=N[C@H]2CS(=O)(=O)C[C@H]2S1)c1ccccc1 | 50µM* | 25% | 12% | ? | ?
CCOC(=O)c1c(C)[nH]c(C)c1S(=O)(=O)N1CCC(C(=O)N2CCN(c3ccc(F)cc3)CC2)CC1 | 4%[59 µM] | 25% | 9% | -27% | ?
COc1ccc(-n2c(SCC(=O)Nc3ccccc3OC)nc(O)c(Cc3ccccc3)c2=O)cc1 | / | 9% | 24% | -21% | -2%
COc1ccc(OC)c(NC(=O)c2nnn(CC(=O)Nc3ccc(C(C)C)cc3)c2N)c1 | -36%[59 µM] | 4% | 20% | -20% | 5%[57.1 µM]
COc1ccc(-n2nc(C(=O)NCC(=O)N3CCCC3)c3ccccc3c2=O)c(OC)c1 | 9%[59 µM] | 4% | -2% | -2% | 6%
COC(=O)c1ccc(C)c(NC(=O)c2ccc(Cn3cc([N+](=O)[O-])cn3)o2)c1 | 21%[59 µM] | 9% | 9% | -18% | -3%
NS(=O)(=O)c1ccc(CNS(=O)(=O)c2ccc(Cl)nc2)cc1 | 56µM* | 0% | 35% | -12% | -5%
CCN(CC)C(=O)c1ccc(Nc2nnc(-c3ccc(O)cc3)c3ccccc23)cc1 | / | 10µM* | 51% | -20% | -12%
Cc1ccc(CNc2ccc3c(c2)OCO3)c(C)c1 | 13µM* | / | / | / | 45µM*
CCOc1ccc(-c2ccc(NS(=O)(=O)c3cc(C)c(C)cc3C)cc2)nn1 | -28%[59 µM] | -25% | 11%[57 µM] | -25% | -14%
COc1cc(C)ccc1OCCOCCOc1cc(C)c(C)cc1Br | 49%[59 µM] | 5% | 85% | 28% | 62%
CN(C)S(=O)(=O)c1cccc(NC(=S)NC23CC4CC(CC(C4)C2)C3)c1 | 5% | 1% | 3% | -22% | -16%
COc1ccc(/C=C(\C#N)C(=O)Nc2cccc3ncccc23)cc1OC | ? | -2% | 12% | -4% | -28%
Nn1cnnc1N/N=C/c1ccc(F)cc1 | 45µM* | 20% | 65% | -11% | 2%
Cc1c(C)c2c(c(C)c1O)CCC(C)(C(=O)O)O2 (centres undefined) | 14µM* | 41% | 19% | -2% | 5%
COc1ncc2nc(CCc3ccccc3)c(=O)n(Cc3cccs3)c2n1 | 7%[12.7 µM] | / | / | / | /
COc1ccccc1NC(=O)CN1CC(=O)Nc2ccccc21 | 20µM* | -2% | 37% | 9% | /
CN(C)c1ccc(C=C(C#N)C(=O)c2ccccc2)cc1Br | / | -2% | / | / | /
CN(C)C(N)=NCCC[C@H](N)C(=O)O | 45%[12.7 µM] | 2% | 2% | 89µM* | /
COc1ccccc1NS(=O)(=O)c1cc(N2Cc3ccccc3C2=N)ccc1N1CCOCC1 | 14µM* | -14% | ? | ? | /
Cc1ccc(-c2cc(C(=O)N3CCN(c4ccccc4)CC3)c3ccccc3n2)cc1C | ? | -10% | 47% | ? | -5%
Cc1ccc(C(=O)Cn2c3c(sc2=N)CCCC3)cc1 | -41%[59 µM] | / | / | / | /
COc1ccc(C=C2C(=O)c3ccccc3C2=O)cc1O | 13µM* | 3% | ? | ? | 10µM*
O=C1NN(c2ccccc2)C(=O)/C1=C/c1ccc(-c2ccc(C(=O)O)cc2)o1 | / | 11µM* | ? | 56µM* | 50µM*
SMILES | G9a block | GLS inhibitor | HP1b chromo inh | JMJD2A Tudor inh | BAZ2B block
Cc1ccc(N(C)C(=O)C2CCN(S(=O)(=O)c3c(C)noc3/C=C/c3c(C)cc(C)cc3C)CC2)cc1 | -1%[59 µM] | 3% | 2%[57 µM] | -24% | -15%
CCCC1=Nc2cc(C(=O)N3CCN(c4ccccn4)CC3)ccc2Sc2ccc(C)cc21 | 16µM* | -7% | 0% | ? | ?
CCN1C(=O)CC(Sc2ccccc2C(=O)O)C1=O (centres undefined) | ? | 4% | 17% | -13% | ?
CCOC(=O)c1c(NC(=O)Cn2cnc([N+](=O)[O-])n2)sc(C)c1C | 28µM* | 7% | -9% | -1% | -2%
Cc1ccsc1/C=C1/SC(N2CC(C)OC(C)C2)=NC1=O (centres undefined) | 45µM* | -9% | 9% | -10% | 1%
O=C(O)CCCCCNS(=O)(=O)c1ccc2c3c(cccc13)C(=O)N2 | 79µM* | 21% | 38% | -2% | -36%
Cc1ccc(NC2=C/C(=N/S(=O)(=O)c3cccs3)c3ccccc3C2=O)cc1C | 0%[59 µM] | 16% | -17% | -24% | ?
Cc1ccc2nc(C)cc(C(=O)OCC(=O)c3ccc(Cl)c([N+](=O)[O-])c3)c2c1 | / | 3% | 0% | ? | ?
Cc1noc(NS(=O)(=O)c2ccc(NC(=O)CSc3nc4c(cc3C#N)CCCCC4)cc2)c1C | 79µM* | 11% | -8% | -34% | -8%
CCOC(=O)c1c(C)oc2c1c1c(c3ccccc32)OCN(CCCC(=O)O)C1 | 8.9µM* | 29% | -4% | ? | ?
CC1CN(C(=O)COC(=O)Cc2ccc(Cl)cc2)CC(C)O1 (centres undefined) | -20%[12.7 µM] | -6% | 47% | 3% | 32%
O=[N+]([O-])c1ccc2nc(NS(=O)(=O)c3ccccc3[N+](=O)[O-])sc2c1 | -8% | 10% | -10% | -27% | -16%
CCc1ccc(/C=C2/Sc3ccccc3N(CC(=O)NCCCN3CCOCC3)C2=O)cc1 | -12% | -1% | -9%[57 µM] | ? | 35µM*
Cc1ccc(S(=O)(=O)Nc2ccc(S(=O)(=O)Nc3cc(C)nc(C)n3)cc2)cc1 | 10µM* | 3% | 41% | 1% | ?
COc1cc(OC)c(Nc2cc(C)nc3ncnn23)cc1Cl | 11µM* | 18% | 17% | -17% | -3%
Cc1ccc(Cl)cc1-n1c(=O)c2sc3ccccc3c2n(CC(=O)NC2CCCCC2)c1=O | 0%[59 µM] | 0% | 24% | -17% | -4%
CCCCC[C@H](O)/C=C/[C@H]1C=CC(=O)[C@@H]1C/C=C\CCCC(=O)O | 35µM*! | / | / | / | 50µM*
NC(N)=NS(=O)(=O)c1ccc(NC(=S)NC(=O)c2ccccc2)cc1 | / | 14% | 16% | -3% | -13%
O=C1c2ccccc2C(=O)N1c1cccc(-c2csc(Nc3ccc4c(c3)OCO4)n2)c1 | 8.9µM* | / | / | / | ?
CCNc1nc(NCC)nc(N(C#N)CCOc2ccccc2)n1 | / | 11% | 13% | -17% | -3%
CCOC(=O)N1CCN(C(=O)CNC(=O)c2nn(-c3ccc(OC)cc3OC)c(=O)c3ccccc23)CC1 | 45µM* | -19% | 51% | -4% | 5%
FC(F)Oc1ccc(NC(=S)NCc2ccccc2)cc1 | 40%[59 µM] | 13% | 27% | 0% | 0%
COc1ccccc1CN1CCCC2(CCN(C(=O)c3cccc(F)c3)CC2)C1 | -7%[12.7 µM] | / | / | / | /
O=C(CSc1nc2c(cnn2-c2ccc(F)cc2)c(=O)[nH]1)N1CCOCC1 | 79µM* | 9% | 20% | -12% | 9%
